Measurements from PubChem BioAssay AID1671190 (National Center for Advancing Translational Sciences (NCATS), 2021).
Among all 580,000 compounds or so, about 6,100 (1.1%) were called active. Inconclusive results (about 15%) are left out. This is one part of a sample in which actives are shown more often than they occur. The call rests on the fitted dose curve; in most records, active means well fitted inhibition curve with a large enough effect; inconclusive means small, poorly fitted or top-dose-only effect, or another doubt; inactive means no such curve, though single readings can be large or run the other way.

Molecular target: Polyunsaturated fatty acid lipoxygenase ALOX12 (Homo sapiens) (UniProt P18054)
Test: Primary qHTS assay for inhibitors of human arachidonate 12S-lipoxygenase (ALOX12): Round 2
Conditions: purified 12hLO, xylenol orange hydroperoxide absorbance; series mostly up to 108 µM; activity change, negative = inhibition: at the top concentration
Source text: Assay Provider: Theodore R. Holman Ph.D. University of California, Santa Cruz, California Human lipoxygenase 12hLO is a member of the closely related lipoxygenase family of enzymes which catalyze the site-specific oxidation of arachidonic acid to various hormone precursor molecules and as such is a candidate for drug development in a variety of disease areas, such as cancer and inflammation. Inhibition of 12hLO activity was screened by utilizing arachidonic acid as a substrate. The extent of hydroperoxide product formation was measured by a secondary chromogenic reaction in which xylenol orange (XO, Sigma-Aldrich, cat. number 39,818-7) reacts with the ferric ions produced from the reaction between the hydroperoxide and ferrous ions. The Fe (III)-XO complex is characterized with red-shifted absorbance at 560 nm. A purified preparation of human 12hLO was supplied by Dr. Holman laboratory, University of California, Santa Cruz.
PROTOCOL TABLE SEQUENCE No. (e.g., 1, 2, 3, etc.); […] (e.g., Cells, Incubation, Reagent, etc.); VALUE; DESCRIPTION 1; Enzyme; 3 uL; 150 nM 12hLO enzyme solution dispensed in 1536-well Greiner black, clear bottom plates. 2; Compound; 23 nL; compounds and controls were added. 3; Incubate; 15 min; room temperature. 4; Substrate; 1 uL; 40 uM arachidonic acid (final concentration). 5; Incubate; 30 min; room temperature. 6; Reagent; 4 uL; Fe-XO solution was added to each well. 7; Incubation; 30 min; room temperature 8; Detector; absorbance; Read 1 at 405 nm absorbance using ViewLux (Perkin-Elmer) CCD imager. 9; Detector; absorbance; Read 2 at 573 nm absorbance using ViewLux (Perkin-Elmer) CCD imager. NOTES (numbers refer to sequence above) 1; 150 nM 12hLO (final concentration) in buffer solution (25 mM Hepes, 0.01% Triton X-100, pH 7.0) was dispensed in columns 1, 2, 5-48. Column 1 is neutral (100% activity). Buffer only was dispensed in columns 3 and 4 as no enzyme negative controls. The plates were covered with metal lids with gas-exchange holes. 2; Compounds were pin transferred via a Kalypsys Pin Tool (Wako USA) in column 5-48. Control compound was transferred in column 2, titration of nordihydroguaiaretic acid (NDGA, Sigma-Aldrich, N5023) with top concentration of 20 mM in DMSO then 1:3 dilution in duplicate. Dilution factor of 23 nL into 4 uL final assay volume. 3; Covered assay plates were incubated for 15 min at room temperature. 4; Substrate was added to start the reaction; 40 uM arachidonic acid (Sigma-Aldrich, St. Louis, MO) was dispensed throughout the plate. 6; Chromogenic detection reagent solution (divalent iron/xylenol orange, Fe-XO) was added to each well: 200 uM xylenol orange, 300 uM ferrous ammonium sulfate prepared freshly in 50 mM sulfuric acid. 8, 9; Two absorbance readouts were obtained at 405 nm and at 573 nm using a ViewLux high-throughput CCD plate imager (Perkin-Elmer). The 573 to 405 (Read 2 / Read 1) absorbance ratio was used to compute reaction progress.
On the % scale 0 is the no-effect control and ±100 the full control effect; potency means the concentration at half of the fitted maximal effect.

Sequence of Polyunsaturated fatty acid lipoxygenase ALOX12 (Homo sapiens) (P18054 whole entry, looked up): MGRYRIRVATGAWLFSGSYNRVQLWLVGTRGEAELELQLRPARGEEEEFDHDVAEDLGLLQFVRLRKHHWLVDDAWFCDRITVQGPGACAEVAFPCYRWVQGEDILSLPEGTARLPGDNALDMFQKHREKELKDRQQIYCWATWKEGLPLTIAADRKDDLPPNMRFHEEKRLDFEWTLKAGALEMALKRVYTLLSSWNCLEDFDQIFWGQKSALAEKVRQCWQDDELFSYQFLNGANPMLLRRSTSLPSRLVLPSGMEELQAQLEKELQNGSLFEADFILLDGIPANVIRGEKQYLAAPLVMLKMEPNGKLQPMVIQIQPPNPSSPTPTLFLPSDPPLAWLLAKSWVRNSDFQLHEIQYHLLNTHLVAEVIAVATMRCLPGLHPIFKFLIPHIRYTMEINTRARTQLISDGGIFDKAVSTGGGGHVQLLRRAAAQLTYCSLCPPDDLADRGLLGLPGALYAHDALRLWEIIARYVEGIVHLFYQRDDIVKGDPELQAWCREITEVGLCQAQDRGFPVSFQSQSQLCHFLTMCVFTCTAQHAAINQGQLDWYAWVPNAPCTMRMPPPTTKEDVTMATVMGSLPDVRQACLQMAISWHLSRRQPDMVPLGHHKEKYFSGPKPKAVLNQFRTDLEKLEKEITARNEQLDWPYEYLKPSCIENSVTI

Activity change, negative = inhibition, inactive:
Cc1ccc(NC(=O)CCC(=O)c2ccc(Br)cc2)cc1 0%, COc1ccc(C(=O)/C=C/c2cccc(OC(=O)C3CC3)c2)cc1 -0.582%, CCc1cccc(C)c1NC(=O)Cn1ccn(-c2ccccc2)c(=O)c1=O 27.8%, O=C1CC(NCc2ccoc2)CN1CCc1cccc(Cl)c1 (stereo not given) 38.5%, O=C(c1cc2ccccc2oc1=O)N(Cc1ccccc1)c1cccc([N+](=O)[O-])c1 -8.8%, COc1ccc2c(c1)CCc1c-2n[nH]c1C(=O)N1CCC(c2noc(COc3ccc(C)cc3)n2)CC1 28.6%, CCc1ccc(-c2ccccc2)nc1-c1ccccc1 6.65%, CCC(=O)Nc1ccc2nc(-c3ccccc3C)oc2c1 -10.5%, COc1cccc(-c2cn3c(n2)NCCC3)c1 37.1%, Clc1ccc2oc([C@H]3CCN(Cc4ccccc4)C3)nc2c1 4.32% [at 176 µM], Fc1ccc(OC2CN(Cc3cccnc3)C2)c(F)c1 10.3% [at 12.5 µM], COc1cccc2cc(/C=C(/C#N)c3nc4ccccc4[nH]3)oc12 -44.6%, CC(OC(=O)c1cc2cc(F)ccc2s1)C(=O)N1CCNC1=O (stereo not given) -13.9%, NC(=O)Cc1csc(NC(=O)CCc2ncc(-c3ccc(Cl)cc3Cl)o2)n1 5.2%, COc1ccc(S(=O)(=O)N2CCN(Cc3ncc(-c4ccc(F)cc4)o3)CC2)cc1 -18.3%, CCCc1noc(CN2CCN(c3cc(C)nc(C(C)C)n3)CC2)n1 6.23%, CC1=C[C@@H](CNC2CCN(C)CC2)[C@H](C(C)C)C[C@H]1Cc1nc2ccccc2[nH]1 34.7% [at 176 µM], Cc1ccc(/C=N/Nc2ccccc2C(F)(F)F)cc1 37.1%, O=C1CC(c2ccc(C(F)(F)F)cc2)c2sc(C(=O)O)c(-c3ccccc3)c2N1 (stereo not given) -20.3%, COCCn1nc2n(c1=O)CCN(S(=O)(=O)c1ccc(Cl)s1)CC2 7.1%, CCn1cc(CN2CCCC23CCN(c2ccc(C(F)(F)F)cn2)CC3)cc1C#N 52.7%, Cc1cccc(OCC(O)CNC23CC4CC(CC(C4)C2)C3)c1 (stereo not given) 12%, COc1ccc(-c2ccnc(N[C@H]3CO[C@H]4[C@@H]3OC[C@H]4OC(=O)Nc3cccc4ccccc34)n2)cc1 12.3%, COc1cc(C(=O)Nc2ccc(C(=O)O)cc2)c2ccccc2n1 -3.94%, COC(=O)COc1ccc2c(=O)c(Oc3ccccc3Br)coc2c1 0%, CCOc1ccc(S(=O)(=O)N2CCC(C(=O)NCc3ccccn3)CC2)cc1Cl -25.1%, Cc1oc(-c2ccccc2)nc1CC(=O)N(C)CC(=O)Nc1cccc2ccccc12 -14.7%, Cc1cccc(NCC(=O)Nc2cc(Cl)ccc2-n2cncn2)c1C 10.3%, CCN(c1ccc(NC(=O)c2cnc3ccccc3n2)cc1)C(C)C -1.28%, CC1(C)CC(=O)C2=C(C1)OC(N)=C(C#N)C2c1cccnc1 (stereo not given) -14.4%, CCCN(CC(F)(F)F)C(=O)c1ccc(NC(=O)NC(C)C)cc1 -27.5%, CCCCN1C(SCC(=O)N2CCCC2)=NS(=O)(=O)c2ccccc21 4.21%, O=C(C(c1ccccc1)c1ccccc1)N(Cc1ccco1)C1CC1 -2.19%, C=CCSc1nc2c(c(=O)[nH]c(=O)n2C)n1Cc1cccc(C)c1 -77.9%, Cc1cccc(C)c1Nc1nc(-c2ccccc2)cs1 -68.3%, Fc1ccccc1N1CCN(c2nc(-c3cccnc3)nc3ccccc23)CC1 0.0579%, Cc1cc(C(F)(F)F)nn1Cc1nc2c3c4c(sc3ncn2n1)CCC4 37.6%, COc1ccc2cc(/C=C(/CC(=O)O)c3nc4ccccc4s3)ccc2c1 -87.4%, CN(C)C[C@@H]1CN(C)C[C@H]1NS(=O)(=O)c1cccc(C(F)(F)F)c1 48.1%, CCOCCCNCc1ccccc1Cl -55.1%, Cc1ccccc1C(=O)NCCN=C1NS(=O)(=O)c2ccccc21 9.19%

Potency, active:
CNC(=O)c1ccc(NC(=O)CCn2c(=O)oc3cc(S(=O)(=O)N4CCCC4)ccc32)cc1 35.5 µM, Cc1onc(-c2ccccc2)c1C(=O)NNC(=S)NC(=O)c1ccc(F)cc1 39.8 µM, CCCc1noc(-c2ccn3c(CNC(=O)c4ccc(N(C)C)cc4)nnc3c2)n1 44.7 µM, CCOc1cc(-c2ccc(O)c(OC)c2)cc(=O)c2c(C)oc(C)c12 7.08 µM, CC[C@@H]1Cc2cc(O)ccc2C2=C1c1ccc(O)cc1C[C@H]2CC 50.1 µM, CCc1c(C)sc(NC(=O)c2cccs2)c1C(N)=O 20 µM, C=CCN(C)C(=O)[C@@H](C)C1CC[C@@]2(C)Cc3sc(NS(=O)(=O)c4ccc(Cl)cc4)nc3[C@@H](C)[C@@H]2[C@H]1O (stereo not given in full) 31.6 µM, Cc1ccc(C)c(N2CCN(c3ccc4cc(S(=O)(=O)N5CCC(C)CC5)ccc4n3)CC2)c1 50.1 µM, N#Cc1ccc(OCC(=O)Nc2nc(-c3ccccn3)cs2)cc1 17.8 µM
